Results filed as inconclusive are left out. Calls of active or inactive are those of the source. Calls come from the whole dose curve; as a rule, active = well fitted inhibition curve with a large enough effect; inconclusive = small, poorly fitted or top-dose-only effect; inactive = flat fitted curve, though single readings scatter.
assay: Identification of antibody-drug conjugate (ADC) payloads which are substrates of ATP-binding cassette drug efflux transporters: ABCG2-HEK293-R5 cell line; details: ABCG2-HEK293-R5 viability, CellTiter-Glo ATP luminescence, 48 h
Source text: Antibody-drug conjugates (ADCs) feature an antibody recognizing a specific protein joined to a potent toxic payload. Numerous antibody-drug conjugates have received FDA approval; however, clinical resistance arises. Resistance mechanisms include decreased expression or mutation of the antibody target, impaired payload release, or increased expression of ATP-binding cassette (ABC) efflux transporters associated with multidrug resistance. We therefore sought to characterize the interaction of ABC multidrug transporters with ADC payloads. We performed a high-throughput screen with 27 common ADC payloads using cells lines expressing ABC transporters P-glycoprotein (P-gp, encoded by ABCB1) or ABCG2 (encoded by ABCG2). Confirmatory assays were also performed using cells transfected to express P-gp, ABCG2, or MRP1 (encoded by ABCC1). Several commonly used ADC payloads were substrates of P-gp, including calicheamicin gamma1, monomethyl auristatin E, DM1, and DM4. All the pyrrolobenzodiazepines tested - SJG136, SGD-1882, SG2057, and SG3199 - were substrates of P-gp, ABCG2, and MRP1. […] These findings highlight the risk of transporter-mediated resistance with certain ADC payloads and underscore the importance of selecting payloads that evade ABC transporter recognition in future ADC development.
HEK-293 cells were transfected with empty vector (pcDNA) or vector containing the human ABCB1 (MDR-19), ABCG2 (R-5), or ABCC1 gene (MRP1) and were maintained in EMEM with 2 mg/mL G418 added to maintain transporter expression. The HeLa derivative KB-3-1 and the P-gp overexpressing KB-8-5-11 subline were maintained in DMEM; KB-8-5-11 additionally received 100 ng/mL colchicine. H460 parental cells were obtained from the Division of Cancer Treatment and Diagnosis Tumor Repository, National Cancer Institute at Frederick, MD and were cultured in RPMI. The ABCG2 expressing subline H460 MX20 was generated by selecting H460 cells in 20 nM mitoxantrone. Media in all cases was supplemented with 10% FBS and 1% penicillin-streptomycin. We explored 27 common ADC payloads, in two orthogonal, paired cell line sets-a drug selected and transfected set for each transporter--to identify substrates of the ABC transporters P-gp and ABCG2. Compounds were sourced from Levena Biopharma (San Diego, CA), Selleck Chem (Houston, TX), ChemieTek (Indianapolis, IN), or Microsource Discovery Systems (Gaylordsville, CT). Screening was performed as previously described. Briefly, cells were plated at a density of 500 cells/well in 1536 well plates with compounds added using a 1536-head pin tool (Kalypsys, San Diego CA). Cells were incubated with cytotoxic drugs and processed with CellTiter Glo reagent (Promega, Madison, WI) to determine viability after 48 hours. P-gp substrates were identified by comparing compound activity between paired sets of low-expressing (sensitive) and over-expressing (resistant) cell lines.

Structure (SMILES) | Potency
CCN[C@H]1CO[C@@H](O[C@H]2[C@H](O[C@H]3C#C/C=C\C#C[C@]4(O)CC(=O)C(NC(=O)OC)=C3/C4=C\CSSSC)O[C@H](C)[C@@H](NO[C@H]3C[C@H](O)[C@H](SC(=O)c4c(C)c(I)c(O[C@@H]5O[C@@H](C)[C@H](O)[C@@H](OC)[C@H]5O)c(OC)c4OC)[C@@H](C)O3)[C@@H]2O)C[C@@H]1OC | 3.8 nM (active)
CC(C)(C)OC(=O)Nc1ccc2[nH]c(C(=O)N3C[C@@H](CCl)c4c3cc(O)c3ccccc43)cc2c1 | 33.6 nM (active)
CCN(C(C)=O)[C@H]1CO[C@@H](O[C@H]2[C@H](O[C@H]3C#C/C=C\C#C[C@]4(O)CC(=O)C(NC(=O)OC)=C3/C4=C\CSSSC)O[C@H](C)[C@@H](NO[C@H]3C[C@H](O)[C@H](SC(=O)c4c(C)c(I)c(O[C@@H]5O[C@@H](C)[C@H](O)[C@@H](OC)[C@H]5O)c(OC)c4OC)[C@@H](C)O3)[C@@H]2O)C[C@@H]1OC | 67.1 nM (active)
CN(C)CCOc1ccc2[nH]c(C(=O)N3C[C@@H](CCl)c4c3cc(O)c3ccccc43)cc2c1 | 1.7 nM (active)
COC(=O)c1cc2c3c(cc(O)c2[nH]1)N(C(=O)c1cc2cc(OC)c(OC)c(OC)c2[nH]1)CC3CCl (stereo not given) | 4.2 nM (active)

From PubChem BioAssay AID2061323 (National Center for Advancing Translational Sciences (NCATS), 2025)
